Growth data for eight compounds are collected here from PubChem BioAssay (NCI).

Test systems include HCT-15 colon; HT29 colon; SNB-75 CNS; SNB-19 CNS; U251 CNS; PC-3 prostate; UACC-62 melanoma; LOX IMVI melanoma; SK-MEL-28 melanoma; SK-MEL-2 melanoma; EKVX NSCLC; SN12C renal; UO-31 renal; TK-10 renal; ACHN renal; CAKI-1 renal; A498 renal; HL-60(TB) leukemia; CCRF-CEM leukemia; SK-MEL-5 melanoma.
What all share (test): NCI-60 one-dose screen, 48 h (100 = growth as untreated, 0 = no growth, -100 = all killed)
Conditions in all cases: 10 µM unless noted

About 83,000 compounds went through this panel and 20% of them were active in at least one assay; those are over-represented in the sample as a whole.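 Interpretation: 100, growth as untreated; towards 0, rising growth inhibition; 0, no net growth; 0 to -100, cell death. Compounds scoring below 10 were considered active.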 Values without a mark were called inactive. Calls of active or inactive are those of the source.

Take `Cc1cc(C(C)(C)C)ccc1O`: the growth with HCT-15 colon was 109%; in the assay on HT29 colon, 106%; with SNB-75 CNS it was 102%; in the assay on SNB-19 CNS it was 111%; in the assay on U251 CNS, 94.2%; with PC-3 prostate it was 93.6%. The growth was 109% in the assay with UACC-62 melanoma; 94.9% with LOX IMVI melanoma; 110% in the assay with SK-MEL-28 melanoma; 110% in the assay on SK-MEL-2 melanoma; 112% with EKVX NSCLC; 114% with SN12C renal. Besides, the growth in the assay on UO-31 renal is 86.9%; with TK-10 renal it was 108%; with ACHN renal, 112%; in the assay with CAKI-1 renal, 101%; in the assay with A498 renal it was 96%; with HL-60(TB) leukemia it was 96.9%. The growth in the assay on CCRF-CEM leukemia was 106%.

As to `CC[C@H](C)[C@H](NC(=O)CN(C)C)C(=O)N(C)[C@H](C[C@@H](OC(C)=O)c1nc(C(=O)NC23CC(C(=O)OC)(C2)C3)cs1)C(C)C`, the growth was 21.6% with HCT-15 colon; -1.6% (active) in the assay with HT29 colon; 45.1% with SNB-75 CNS; 13.5% with U251 CNS; 25.8% in the assay on PC-3 prostate; 12.6% in the assay on SK-MEL-5 melanoma. For the same compound, the growth in the assay with UACC-62 melanoma was 24.4%; in the assay on LOX IMVI melanoma, 19.7%; in the assay with SK-MEL-28 melanoma, 66.4%; in the assay on SK-MEL-2 melanoma, 37.5%; with EKVX NSCLC, 32.8%; in the assay with SN12C renal it was 31.3%. Further, the growth in the assay with UO-31 renal is 50.1%; in the assay on TK-10 renal it was 43.5%; in the assay with ACHN renal, 46.9%; with CAKI-1 renal it was 51.6%; with A498 renal it was 9.1% (active); in the assay on HL-60(TB) leukemia, -18.9% (active). In addition, in the assay on CCRF-CEM leukemia, the growth was 6.24% (active).

On to `CC(=O)Cc1ccc2c(c1)OCO2`, for which the growth in the assay on HCT-15 colon was 113%; in the assay on HT29 colon, 98.6%; in the assay with SNB-75 CNS, 117%; in the assay on SNB-19 CNS, 98.8%; with U251 CNS, 103%; in the assay on PC-3 prostate, 106%. The growth in the assay on UACC-62 melanoma was 103%; in the assay on LOX IMVI melanoma, 100%; with SK-MEL-28 melanoma, 130%; in the assay on SK-MEL-2 melanoma it was 112%; in the assay with EKVX NSCLC, 109%; in the assay on SN12C renal, 101%. Further, the growth in the assay with UO-31 renal was 102%; in the assay with TK-10 renal it was 110%; in the assay on CAKI-1 renal it was 96.9%; in the assay on HL-60(TB) leukemia, 77.4%; with CCRF-CEM leukemia, 108%.

Consider `O=S(=O)(c1ccc(O)cc1)c1ccccc1O`, for which the growth in the assay on HCT-15 colon is 108%; in the assay on HT29 colon, 112%; in the assay with SNB-75 CNS, 96.7%; in the assay on SNB-19 CNS, 104%; in the assay on U251 CNS it was 107%; in the assay on PC-3 prostate it was 89%. Moreover, the growth was 102% in the assay on SK-MEL-5 melanoma; 98.2% with UACC-62 melanoma; 105% in the assay with SK-MEL-28 melanoma; 104% in the assay on SK-MEL-2 melanoma; 107% in the assay with EKVX NSCLC; 101% in the assay on SN12C renal. Besides, the growth in the assay on TK-10 renal was 107%; with CAKI-1 renal, 96.2%; with A498 renal it was 97%; in the assay with CCRF-CEM leukemia it was 88.6%.

As to `O=C(O)C(Br)CBr` (stereo not drawn), the growth in the assay on HCT-15 colon is 90.8%; in the assay with HT29 colon, 97.6%; in the assay on SNB-75 CNS it was 89.5%; in the assay on SNB-19 CNS, 107%; in the assay with U251 CNS it was 97%; in the assay on PC-3 prostate, 94.3%. The growth in the assay with SK-MEL-5 melanoma was 98.8%; in the assay on LOX IMVI melanoma, 94.3%; in the assay with SK-MEL-28 melanoma, 110%; in the assay on SN12C renal, 98%; in the assay on UO-31 renal, 89.4%; with CAKI-1 renal it was 101%. Further, in the assay with CCRF-CEM leukemia, the growth was 96.3%.

For the compound `C=CC[PH+](c1ccccc1)c1ccccc1.C=CC[PH+](c1ccccc1)c1ccccc1.[Pt+2].[S-]c1ncccn1.[S-]c1ncccn1`, the growth in the assay with HCT-15 colon was -29.3% (active); in the assay with HT29 colon it was 0.0923% (active); in the assay with SNB-75 CNS it was 58.3%; with U251 CNS, 59.1%; in the assay on PC-3 prostate, 38.8%; in the assay on SK-MEL-5 melanoma it was 66.6%. For the same compound, the growth in the assay on UACC-62 melanoma is 27.7%; with LOX IMVI melanoma it was -68.3% (active); in the assay on SK-MEL-28 melanoma it was -30.9% (active); in the assay on SK-MEL-2 melanoma, 75%; in the assay with EKVX NSCLC, 2.19% (active); in the assay on SN12C renal it was 40.3%. In addition, the growth is -94.5% (active) in the assay on UO-31 renal; -3.54% (active) in the assay with TK-10 renal; 5.27% (active) in the assay with CAKI-1 renal; 103% in the assay on A498 renal; -5.51% (active) with HL-60(TB) leukemia; 6.99% (active) with CCRF-CEM leukemia.

Turning to `CCC(Br)(CC)C(=O)NC(N)=O`, the growth in the assay on HCT-15 colon was 103%; in the assay with HT29 colon, 108%; with SNB-75 CNS, 86.1%; with U251 CNS, 105%; in the assay on PC-3 prostate, 91.4%; in the assay with SK-MEL-5 melanoma, 99.2%. The growth with UACC-62 melanoma is 100%; in the assay with LOX IMVI melanoma, 102%; with SK-MEL-28 melanoma, 109%; with SK-MEL-2 melanoma it was 109%; in the assay with EKVX NSCLC, 107%; in the assay on SN12C renal, 103%. The growth in the assay with UO-31 renal is 93.2%; in the assay with TK-10 renal, 104%; with ACHN renal it was 109%; in the assay with CAKI-1 renal, 98.2%; in the assay with A498 renal, 104%; with HL-60(TB) leukemia, 99.6%. For the same compound, the growth with CCRF-CEM leukemia was 102%.

Consider `O=S(=O)(F)c1cccc(Cl)c1C[P+](c1ccccc1)(c1ccccc1)c1ccccc1`, for which the growth was 91.7% with HCT-15 colon; 96.7% with HT29 colon; 81.2% with SNB-75 CNS; 100% with SNB-19 CNS; 85.4% with PC-3 prostate; 90.4% in the assay on SK-MEL-5 melanoma. The growth was 90.2% with UACC-62 melanoma; 101% with LOX IMVI melanoma; 109% in the assay with SK-MEL-28 melanoma; 97.1% with SK-MEL-2 melanoma; 102% with SN12C renal; 88.3% with UO-31 renal. The growth with TK-10 renal was 116%; with ACHN renal it was 97.7%; in the assay with CAKI-1 renal it was 94.4%; with A498 renal it was 122%; in the assay with CCRF-CEM leukemia, 86.7%.
